Hits are enriched below; roughly 12% of the tested compounds scored in any of these assays.
USP30 inh – inhibitors of human USP30 deubiquitinase. purified USP30, Ub-rhodamine cleavage fluorescence. inhibition, % at 25 µM. 5.3% of 47,000 active
USP17 block – inhibitors of human USP17 deubiquitinase; A8MUK1; purified USP17, Ub-rhodamine cleavage fluorescence, 3 h; inhibition, % at 50 µM; 6.5% of 47,000 active
Target sequence (A8MUK1 whole entry, looked up): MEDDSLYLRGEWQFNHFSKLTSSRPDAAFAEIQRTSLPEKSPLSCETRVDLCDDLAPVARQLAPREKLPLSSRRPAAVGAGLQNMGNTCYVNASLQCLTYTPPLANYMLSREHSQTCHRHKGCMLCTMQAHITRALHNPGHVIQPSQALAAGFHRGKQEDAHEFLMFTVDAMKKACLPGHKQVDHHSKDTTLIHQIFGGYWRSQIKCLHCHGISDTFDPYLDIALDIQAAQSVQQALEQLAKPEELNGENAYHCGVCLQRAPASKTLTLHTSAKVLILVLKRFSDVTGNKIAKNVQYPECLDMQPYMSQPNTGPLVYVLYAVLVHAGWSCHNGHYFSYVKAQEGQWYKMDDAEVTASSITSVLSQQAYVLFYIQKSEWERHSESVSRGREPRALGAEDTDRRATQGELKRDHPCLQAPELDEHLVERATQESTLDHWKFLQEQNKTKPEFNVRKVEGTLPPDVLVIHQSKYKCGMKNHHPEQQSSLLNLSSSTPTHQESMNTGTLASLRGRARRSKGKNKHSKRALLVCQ
USP8 block – blocks human USP8 ubiquitin-rhodamine cleavage. P40818. purified USP8, Ub-rhodamine cleavage fluorescence, 30 min. inhibition, % at 20 µM. 4.2% of 47,000 active
* hit, by the source's call; . = no result shown. No stated cut-off is given here; in the data, active means inhibition above about 30%; inactive means the rest.

SMILES	USP30 inh	USP17 block	USP8 block
CC1CCCN(S(=O)(=O)c2cc3cc(F)ccc3oc2=O)C1 (stereo unspecified)	15	58*	3
Cc1ccc(OCc2c(F)cccc2Cl)c([N+](=O)[O-])n1	24	4	-36
O=C(CSc1nnc(-c2ccccc2)n1-c1ccc(F)cc1)NCc1ccc(F)cc1	0	24	-2
CC(C)c1nc(CNC(=O)C2CCCCC2)no1	10	37*	25
Cn1nc(C(=O)NCc2ccc3c(c2)OCO3)c2c1-c1ccsc1CC2	29	17	30
Cc1ccc(-c2nnc(-n3ncc(C#N)c3N)c3ccccc23)cc1C	0	62*	0
COc1cc(OC)cc(C(=O)OCC(=O)Nc2cc(S(=O)(=O)N3CCCCC3)ccc2C)c1	4	3	18
O=C(C(=O)N1CCCc2ccccc21)c1cn(CC(=O)N2CCCCC2)c2ccccc12	.	-11	-1
CCC(=O)N1c2ncnn2C(c2ccccc2OC)CC1c1ccc(C)cc1 (stereo unspecified)	-3	-12	-1
Nc1cc(C2CCN(C(=O)NCc3cccc(F)c3)CC2)no1	0	0	1
CC1CCN(C(=O)c2ccc(CSc3nc4ccncc4n3Cc3ccccc3)cc2)CC1	25	8	-3
Cc1ccc2ncc(S(=O)(=O)c3ccccc3)c(N3CCOCC3)c2c1	-7	-1	-4
O=C(OCc1cnc(Cl)s1)c1ccc([N+](=O)[O-])cc1	3	-3	-132
COC(=O)c1cc(S(=O)(=O)NC2CCCC2)c(C)n1C	3	0	-7
O=C(O)c1nccnc1C(=O)N1CCc2ccccc2C1	8	78*	91*
COc1ccc(NC(=O)[C@H](C)NC(=O)c2cc3c(OC)cccc3[nH]2)cc1Cl	70*	86*	98*
COc1ccc(OC)c(NC(=O)C2=C(C)Nc3ncnn3C2c2ccccc2OCc2ccc(C)cc2)c1 (stereo unspecified)	-20	58*	1
Cc1ccccc1CC(=O)N1CCN(C(=O)c2cc(-c3ccncc3)n[nH]2)CC1	10	1	1
CC(Sc1nc2ncc(Cl)cc2[nH]1)C(=O)Nc1ccc2c(c1)OCO2 (stereo unspecified)	-13	25	38*
Cc1ccc(NC(=O)Cn2cc(S(=O)(=O)N3CCCC3)ccc2=O)cc1	-11	52*	14
O=C(Nc1ccc2c(N3CCOCC3)ncnc2c1)c1cc(F)ccc1F	10	3	8
COc1ccc(CNC(=O)C(C)n2nc(-c3ccco3)c(-c3cc(C)no3)cc2=O)cc1 (stereo unspecified)	28	64*	28
CC(C)c1ccc(CNc2nc3ccncc3n(Cc3ccccc3)c2=O)cc1	.	10	-25
CC(=O)Nc1nc2n(n1)C(c1ccccc1)CC(=O)N2 (stereo unspecified)	-4	-5	3
CC1c2cc3c(cc2CCN1S(=O)(=O)c1ccc2c(c1)OCCO2)OCCCO3 (stereo unspecified)	0	-7	-6
SMILES	USP30 inh	USP17 block	USP8 block
CN1CCc2cc(C(CNC(=O)C3CCCCC3)N3CCCC3)ccc21 (stereo unspecified)	-13	-10	0
Cc1ccc(-c2c3c4n(c(-c5ccc(Cl)cc5)cn4c2C(=O)NC2CCCCC2)CCCC3)cc1	-99	-9	26
COCC(=O)N1C[C@@H]2C[C@]2(c2ccccc2)C(=O)c2ccccc21	0	-3	-5
O=C(c1cccnc1)N1CCN(CC2CC=CCC2)CC1 (stereo unspecified)	0	1	-6
COc1ccc(CCC(=O)Nc2ccc(C)c(S(=O)(=O)Nc3ccccc3OC)c2)cc1	6	5	1
COCCNC(=O)C1(C)CCC(=O)N1c1cccc2ccccc12 (stereo unspecified)	-71	-32	-112
CCc1ccc(NC(=O)Cc2nc(-c3ccc(O)cc3O)cs2)cc1	.	38*	-23
COc1cc(NC(=O)c2cn3c(n2)CCCC3)cc(OC)c1	-1	-4	0
O=C(CCC(=O)N1CCC(C(=O)N2CCCCC2)CC1)Nc1ccc(Oc2ccccc2)cc1	11	7	3
O=C1OC(C(=O)N2CCN(S(=O)(=O)c3ccc(F)cc3)CC2)Cc2ccccc21 (stereo unspecified)	-29	0	-56
COc1ccc(C(c2c[nH]c3ccccc23)c2c[nH]c3ccccc23)cc1O	-53	16	38*
Cc1ccc(CC(=O)NC(C)C(=O)Nc2nc3ccccc3[nH]2)cc1 (stereo unspecified)	24	12	10
Cc1cccc(NS(=O)(=O)c2ccc3[nH]c(=O)cc(C(=O)O)c3c2)c1	-32	-28	-60
COc1cn(CC(=O)Nc2cccc(F)c2)c(CSc2ccccc2)cc1=O	29	8	11
O=C(Nc1ccccc1Oc1ccccc1)C(c1ccccc1)c1ccccc1	37*	23	23
COc1ccc(NC(=O)CSc2nnc(-c3cc4ccccc4n3C)o2)cc1	11	17	27
Cc1ccc(Nc2c(C(=O)N3CCOCC3)cnc3ccccc23)c(Cl)c1	-123	19	-13
COC(=O)c1ccc(OCc2noc(C(=O)NCC3CCCO3)n2)cc1 (stereo unspecified)	2	-1	4
Cc1ccccc1CN1CCC2(CC1)CN(C(=O)Cc1ccc(Cl)cc1)C2	22	-1	-1
c1ccc2c(c1)CCN(Cc1nc(-c3ccc(N4CCOCC4)nc3)no1)C2	-3	-1	36*
COc1cc(NC(=O)c2cc(-c3ccncc3)n(-c3ccc(F)cc3)n2)cc(OC)c1	14	10	5
CC(C)(C)c1cc(CCC(=O)Nc2c3c(nc4c2CCC4)CCCC3)cc(C(C)(C)C)c1O	77*	0	8
CCCn1c(NC(=O)c2cccnc2)nc2ccccc21	-5	17	3
CN1[C@@H](CCC(=O)N2CCOCC2)CNC(=O)[C@@H]2[C@H]1CCN2Cc1ccc(F)cc1	1	-72	43*
O=C(c1cnc2n1CC(c1cccc(C(F)(F)F)c1)CC2)N1CCN(CCO)CC1 (stereo unspecified)	11	4	11
SMILES	USP30 inh	USP17 block	USP8 block
O=C(Cn1c(=O)n(CC2CCC(C(=O)NCCc3ccccc3)CC2)c(=O)c2ccccc21)Nc1ccccc1F (stereo unspecified)	-29	-25	-7
CCn1cc2nc(SCC(=O)NC3CCCC3)n(Cc3ccc(OC)cc3)c(=O)c2n1	8	-2	-2
CCc1ccccc1N(C)C(=O)c1noc2c1CCc1sccc1-2	29	19	5
O=C(c1cccc(C(F)(F)F)c1)N1CCN(c2ccc(-c3ccncc3)nn2)CC1	17	-2	2
Cc1cccc(NC(=O)c2ccc(CNC(=O)c3ccccc3)o2)c1C	10	-1	-45
COc1cc(-n2c(=O)c3ccccc3n(CC(=O)NCC3CCCO3)c2=O)cc(OC)c1OC (stereo unspecified)	1	2	0
CCOc1ncccc1C(=O)NC1CCCc2ccccc21 (stereo unspecified)	32*	15	17
O=C(Nc1ccc(OCC(=O)N2CCOCC2)cc1)c1ccc2c(c1)OCO2	24	15	-2
Cc1ccc(-c2nnc(N3CCC(C(=O)N4CCC(C)CC4)CC3)o2)cc1	5	-3	4

Compound activity deposited in PubChem by Buhrlage Lab, Dana-Farber Cancer Institute and Novartis Institutes for BioMedical Research (Cambridge, Mass).
